NTR1 agonist – agonists of human neurotensin receptor NTR1 | NTR1-U2OS beta-arrestin-GFP spot imaging, agonist mode | activation, % at 20 µM | 0.17% of 330,000 active | AID 493036;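 active = activation at or above 40% of the spot to cytoplasm intensity ratio, with at least 20 cells analyzed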;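 also: 0% = DMSO without peptide and 100% = 100 nM NTR1 peptide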
H9c2 protect – myocardial damage modulation in H9c2 cells; protection from H2O2 cell death, % at 20 µM; AID 588492; H9c2 cardiomyocytes, H2O2 injury protection, ATPLite, 2 h; 0.63% of 360,000 active;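 active = compounds giving at least 50% protection of heart cells from peroxide-induced death in the single-dose screen, raw or plate-pattern-corrected value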;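 also: 0% = DMSO wells with peroxide and 100% = DMSO wells without peroxide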
AHR act – human AHR activation | AID 2796 | P35869 | AHR-responsive luciferase reporter cells, luminescence | 2.5% of 320,000 active | activation, % at 5 µM; in the data active = activation above about 47%;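 also: 0% = vehicle wells and 100% = reference agonist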
GRIN3A LBD mod – modulates the human NR3A ligand-binding domain | NR3A LBD differential scanning fluorimetry, Tm shift; 0% = protein alone, 100% = glycine-bound protein | Tm shift relative to glycine control, % at 25 µM | 2.5% of 340,000 active | AID 1259313;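 active = melting temperature shift of at least 10% of the positive control shift, at one fixed dose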
AI-2 QS modul – modulators of Vibrio harveyi AI-2 quorum sensing system. Vibrio harveyi JMH597 AI-2 luminescence/OD600 ratio, 9 h; active compounds read low; strain lacks LuxN and CqsS sensors; 0 = neutral-control median. activity change, % at 7.5 µM. 0.4% of 300,000 active; in the data active = activity change below about -75%, passing the limit was not always enough;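 also: luminescence divided by OD600 gain over 9 h not by final OD600 alone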
SUMO Mot1 rescue – SUMOylation pathway inhibition by Mot1-301 growth rescue | S. cerevisiae Mot1-301 growth rescue, ATP luminescence, 38.5C; percent above DMSO median, 100 means doubled | AID 2716 | growth rescue, % at 18.8 µM | 1% of 320,000 active;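 active = every valid replicate shows activation above 250% relative to neutral control wells; inactive = the rest, any valid replicate at or below 250%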;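 also: OY570 slx delta 5 strain wells were the positive control but not used for scaling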
Yeast Mot1 SUMO – inhibits SUMO pathway, affecting Mot1-301 yeast growth. shares compounds with SUMO Mot1 rescue. S. cerevisiae Mot1-301 galactose growth, ATP luminescence, 24 h; -100 = growth of slx-deleted rescue strain. growth activity, percent, % at 42 µM. 2,300 tested, under 10 active. AID 493004;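 active = Signal drops as the depositor expects, and the fitted half-maximal dose is no more than ten times the top valid tested dose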;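 also: more negative values mean stronger growth rescue toward the control strain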
* = called active by the depositor; · = no result given; + = active, no number. The list is not random: actives were taken first. Their share in the collection is about 6.2%.

SMILES	NTR1 agonist	H9c2 protect	AHR act	GRIN3A LBD mod	AI-2 QS modul	SUMO Mot1 rescue	Yeast Mot1 SUMO
CCN1/C(=C/C=C/c2sc3ccccc3[n+]2CC)Sc2ccccc21	-3.7	-44.2	3.0	-2.5	-29.3	-1.9	·
Cn1cccc1C(=O)OCC(=O)N1CCN(c2ccccc2)CC1	0.1	0.6	0.1	-1.2	·	-13.8	·
O=C(c1cnc2n(c1=O)CCS2)N1CCN(C(c2ccccc2)c2ccc(Cl)cc2)CC1 (centres undefined)	10.1	-5.9	2.3	-4.8	37.7	-20.2	·
COc1cccc(NC(=O)CN2CCN(c3ccccc3F)CC2)c1	0.0	-12.2	-3.4	-5.6	6.2	600.4*	0.4
C[C@H]1CN([C@@H](C)CO)C(=O)CCCn2cc(nn2)CO[C@@H]1CN(C)C(=O)Nc1ccc(N2CCN(C)CC2)cc1	·	2.7	·	·	·	·	·
C/C(=N/OCO/N=C(/C)c1ccc(F)cc1)c1ccc(F)cc1	1.4	-5.8	-1.1	-1.8	26.3	-10.3	·
CCC(=O)Oc1ccc(NC(=O)c2ccc(S(=O)(=O)N3CCCC3)cc2)cc1	·	-4.1	·	·	·	·	·
Cc1nc(SCC(=O)O)n[nH]1	0.7	14.7	1.6	-0.9	7.9	+	-0.1

Assay outcomes from PubChem BioAssay.
